Drawing on PubChem BioAssay (EPA / NIEHS), this text covers outcome and AC50 for 40 molecules.

Activity calls are given as the source filed them. Rule for the calls: active = hit-call score of the fitted dose curve at least 0.9, where 1 is the maximum; inactive = score below 0.9.

Read-out in the assay: Pselectin, SELP (gene 6403)
As to the kind of experiment: BSK_4H_Pselectin: BioMAP Diversity Plus: 4H Assay for Pselectin Biomarker Activity (AID 2283026). As to conditions: primary human endothelial cells (HUVEC); actives raise or lower the signal. The method, then: BSK_4H is a cell-based, multiplexed-readout assay that uses umbilical vein endothelium, a human vascular primary cell, with measurements taken at 24 hours after chemical dosing in a 96-well plate.BSK_4H_Pselectin is an assay component measured in the BSK_4H assay. It measures P-Selectin antibody related to regulation of gene expression using ELISA technology.Data from the assay component BSK_4H_Pselectin was analyzed into 1 assay endpoint. This assay endpoint, BSK_4H_Pselectin, was analyzed with bidirectional fitting relative to DMSO as the negative control and baseline of activity. Using a type of binding reporter, gain or loss-of-signal activity can be used to understand changes in the signaling as they relate to the gene SELP. Furthermore, this assay endpoint can be referred to as a primary readout, because this assay has produced multiple assay endpoints where this one serves a signaling function. To generalize the intended target to other relatable targets, this assay endpoint is annotated to the cell adhesion molecules intended target family, where the subfamily is selectins.
The levels of cell surface (or secreted, indicated by the prefix "s") biomarker endpoints were measured by ELISA. Overt cytotoxicity to cells in confluent adherent cultures (all systems other than the BT system) was assessed by measuring total protein levels using sulforhodamine B (SRB) staining in parallel cultures at the time of biomarker measurements, indicated as SRB endpoints. For proliferation assays for adherent cell types, individual cell types are cultured at sub-confluence and relative cell numbers quantified by SRB staining at time points optimized for each system (48 h: 3C and CASM3C systems; 72 h: BT and HDF3CGF systems; 96 h: SAg system). SRB was performed by staining cells with 0.1% SRB after fixation with 10% TCA and reading wells at 560 nm.Viability and proliferation of PBMC (T cells) was quantified by Alamar Blue reduction for the SAg and BT systems. For PBMC viability (referred to as PBMC Cytotoxicity within the assay endpoint names), cells were plated (75,000/well in a 96-well plate) and then chemical samples added for 1 h before addition of activators, SEB and TSST-1 (20 ng/mL final concentration each). Cells were incubated for 90 h. Then, Alamar Blue (20 uL/well) (Invitrogen, Cat DAL1100) was added for 6 h, and the plates were read with a fluorescence microplate reader at 546/580 nm (excitation/emission). For PBMC proliferation, cells were plated and activated as above but incubated for only 16 h prior to addition of Alamar Blue. Plates were read after 6 h.
Regarding `CCN(Cc1cccc(S(=O)(=O)O)c1)c1ccc(C(=C2C=CC(=[N+](CC)Cc3cccc(S(=O)(=O)O)c3)C=C2)c2ccccc2S(=O)(=O)[O-])cc1`, the outcome was inactive. The same measure, in the same setting: the entry for `CO[C@H]1/C=C/O[C@@]2(C)Oc3c(C)c(O)c4c(O)c(c(/C=N/N5CCN(C)CC5)c(O)c4c3C2=O)NC(=O)/C(C)=C\C=C\[C@H](C)[C@H](O)[C@@H](C)[C@@H](O)[C@@H](C)[C@H](OC(C)=O)[C@@H]1C` is “inactive”.

As to `COc1cccc([C@H](O)C2CCN(CCc3ccc(F)cc3)CC2)c1OC`, the half-maximal activity concentration (AC50) is 6.42 µM (active). As to `Clc1ccccc1C(c1ccccc1)(c1ccccc1)n1ccnc1`, the AC50 is 8.64 µM (active).

`CC(C)(O)c1ccc(CNC(=O)c2cccnc2Oc2ccc3nonc3c2)cc1`: the outcome was inactive. For the molecule `Cc1ccc(C(C)C)cc1`, the outcome was inactive. In the case of `Clc1cc(Cl)c2c(c1)N=C1CCCCCN1C2`, the outcome was inactive. Regarding `OCCO`, the result was inactive. Take `CC(C)(c1cc(Br)c(O)c(Br)c1)c1cc(Br)c(O)c(Br)c1`: the AC50 is 30.2 µM (active). With `CCO[Si](CCCNC(N)=O)(OCC)OCC`, the result was inactive. On the same count and under the same terms, under `Cc1occc1C(=O)Nc1ccc(C(=O)N2CCC(F)(F)/C(=C\C(=O)N3CCC(N4CCCCC4)CC3)c3ccccc32)cc1` stands “inactive”; under `Cc1ccc2oc(CN(Cc3ccccc3)C(=O)Nc3c(F)cc(F)cc3F)c(-c3ccc(Cl)cc3)c2c1`, “inactive”. For `CN1C(=O)CC[C@H]1c1cccnc1`, the outcome was inactive.

Turning to `O=C=NCCCCCCN=C=O`, the outcome was inactive. Regarding `CCCCCCCCCCCC[N+](C)(C)C`, the half-maximal activity concentration (AC50) is 20 µM (active). Regarding `O=C(O)c1ccccc1-n1cc(C(=O)O)c(=O)c2cc(Nc3c(F)cc(F)cc3Cl)c(Cl)cc21`, the result was inactive. For `O=C1O[C@H]([C@@H](O)CO)C(O)=C1O`, the outcome was inactive. Still for that read-out and setting: the entry for `CCCCCCCCCC(=O)O` is “inactive”.

Regarding `Cc1c2ccccc2c(C)c2c1ccc1ccccc12`, the AC50 is 14.7 µM (active). As for `CCCCCCCCN(C)CCCCCCCC`, the outcome was inactive. For `O=C(O)c1ccccc1C(=O)OCc1ccccc1`, the result was inactive. Take `COCC(C)OCC(C)OCC(C)O` (stereo not given): the result was inactive. Take `NC(=O)c1nc(-c2cccc(-c3cc(F)ccc3OCC(F)(F)C(F)(F)F)c2)n[nH]1`: the half-maximal activity concentration (AC50) is 30.8 µM (active).

For `c1ccc2ccccc2c1`, the result was inactive.

In the case of `Oc1ccc2ccccc2c1`, the outcome was inactive. Consider `O=C1CCC(C2CCCCC2)CC1`, for which the outcome was inactive.

Turning to `c1ccc2n[nH]nc2c1`, the outcome was inactive. On the same count and under the same terms, under `CCCCCCCCOc1ccc(C(=O)c2ccccc2)c(O)c1` stands “inactive”. With `C[C@]12CC[C@@H]3c4ccc(O)cc4CC[C@H]3[C@@H]1CCC2=O`, the outcome was inactive. Consider `CCCCCc1ccc(N)cc1`, for which the result was inactive. Turning to `CC(C)(C)c1cc(/C=C2\SC(N)=NC2=O)cc(C(C)(C)C)c1O`, the AC50 is 13.3 µM (active). Regarding `CC[C@H](NC(=O)c1cc(F)ccc1NS(=O)(=O)c1cccc2cccnc12)c1ccccc1`, the result was inactive. The same measure, in the same setting: under `OC12N=C(c3ccccc3)SC1Cc1cc(Cl)ccc12` (stereo not given) stands “inactive”; under `CC[C@@H]1C[C@H](N(Cc2cc(C(F)(F)F)cc(C(F)(F)F)c2)C(C)=O)c2cc(C(F)(F)F)ccc2N1C(=O)OC(C)C`, “inactive”. As to `CCCC(=O)OCCC(C)C`, the result was inactive. On to `Cc1ncc(CO)c(CO)c1O`, for which the outcome was inactive. Consider `CCCCCCCCCCCCO`, for which the concentration at half-maximal activity (AC50) is 34.2 µM (active). Take `C[C@]12CC[C@@H]3c4ccc(O)cc4CC[C@H]3[C@@H]1CC[C@H]2O`: the outcome was inactive. As to `Cc1cc(F)ccc1-c1cc(N2CC[C@@H](O)[C@H]2CO)ncc1N(C)C(=O)C(C)(C)c1cc(C(F)(F)F)cc(C(F)(F)F)c1`, the AC50 is 7.66 µM (active).

Consider `CN(C)c1ccc(C(=C2C=CC(=[N+](C)C)C=C2)c2ccc(N(C)C)cc2)cc1`, for which the AC50 is 0.613 µM (active).

In general, AC50 refers to the concentration giving half of the maximal activity seen.
